Laboratory results taken from PubChem BioAssay.
The source made the active and inactive calls.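 Rule for the calls, unless noted: active = fluorescence slope after compound addition differing from the mean of all screened samples at 99.7% confidence, in either direction; inactive = the rest.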

Key:
[1] = inhibitors of TNFa-induced NFkB p65 translocation, primary screen, imaging, HUVEC, MLSMR starter and 10KST1 sets (AID 438;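 active = inhibition above 20% together with a positive visual image hit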;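 note: compound added about 3h40 before a 20 min TNFalpha stimulation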;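 for inhibition: signal is the nuclear over cytoplasmic p65 intensity ratio per well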); conditions: HUVEC TNFa-induced p65 nuclear translocation; cell count: measured here: nuclei count (cytotoxicity indicator), at 2.08 µM; inhibition: at 2 µM, stronger effect = higher value, 0% TNFa-plus-vehicle, 100% no-TNFa wells
[2] = inhibitors of mutant huntingtin aggregation, primary screen, imaging, exon1htt(103Q)mCFP cells, high-content imaging (AID 483;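 active = visual image review flags a hit and inhibition of aggregation exceeds 20%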;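 note: compound exposure lasted 3 days before fixation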;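 for nuclei count: percent of the per-plate median nuclei count of sample wells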); conditions: exon1htt(103Q)mCFP cell line, aggregate imaging, at 2 µM; inhibition of aggregation: stronger effect = higher value; nuclei count: measured here: cell count, toxicity
[3] = inhibitors of E-selectin induction by TNFa, primary screen, imaging, HUVEC, immunofluorescence, MLSMR starter and 10KST1 sets (AID 487;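 active = visually confirmed hit in the image check and inhibition above 20%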;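 for inhibition: signal is fraction of cell area covered by stained E-selectin grains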;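 for nuclei count: 100% = median nuclei count of all wells on the same plate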); conditions: HUVEC TNFalpha-induced E-selectin immunofluorescence imaging, at 2 µM; inhibition: stronger effect = higher value; nuclei count: measured here: cell number, toxicity
[4] = target: Voltage-gated potassium channel subunit beta-2 (Rattus norvegicus) (UniProt P62483); experiment: KvBeta enzyme negative modulators, primary screen, biochemical, NADPH fluorescence (AID 622;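 active = fluorescence slope higher than the sample average by over 3 SD, cut at about -0.22 in these data, passing the limit was not always enough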;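 note: slope of raw intensity against log time taken from 70 to 1610 s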); conditions: recombinant KvBeta, 4-cyanobenzaldehyde reduction, at 10 µM, stronger effect = higher value
[5] = target: Voltage-gated potassium channel subunit beta-2 (Rattus norvegicus) (UniProt P62483); experiment: KvBeta positive modulators, primary screen, biochemical, NADPH fluorescence (AID 623;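 active = NADPH fluorescence slope more negative than the mean of all samples by about 3 SD, 99.7% confidence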;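 note: fluorescence intensity change per second fitted from 20 to 320 s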); conditions: Recombinant KvBeta, NADPH fluorescence decrease slope, 10 min; at 10 µM; stronger effect = lower value
[6] = target: Alpha-2C adrenergic receptor (Homo sapiens) (UniProt P18825); experiment: modulators of alpha2C/GIRK thallium flux, primary screen, cell-based, HEK293 alpha2C/GIRK1/2 (AID 624); conditions: thallium flux BTC fluorescence, at 10 µM, actives lie on both sides;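 note: slope of fluorescence ratio to pre-addition baseline per second over 15 to 24 s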
[7] = inhibitors of Sendai virus-induced IRF3 signaling, primary screen, TLR/RLR signaling modifier project, cell-based, Sendai virus stimulus, luciferase, 10K MLSCN set (AID 602276;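 active = inhibition at or above 50% at 10 µM; inactive = inhibition below 50%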;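 note: firefly luciferase from ISG56 promoter only with Renilla not read in this screen; 0% = Sendai virus plus DMSO and 100% = medium plus DMSO without virus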); conditions: HEK293 RL24 IRF3 luciferase reporter, at 10 µM, stronger effect = higher value
[8] = inhibitors of poly I:C-induced TLR3 signaling, primary screen, cell-based, poly I:C stimulus, luciferase, 10K MLSCN set (AID 602277;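 active = inhibition of the reporter signal at or above 50%; inactive = inhibition below 50%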); conditions: HEK293-TLR3 RL24 IRF3 luciferase reporter, at 10 µM, stronger effect = higher value

Sequence of Alpha-2C adrenergic receptor (Homo sapiens) (P18825 whole entry, looked up): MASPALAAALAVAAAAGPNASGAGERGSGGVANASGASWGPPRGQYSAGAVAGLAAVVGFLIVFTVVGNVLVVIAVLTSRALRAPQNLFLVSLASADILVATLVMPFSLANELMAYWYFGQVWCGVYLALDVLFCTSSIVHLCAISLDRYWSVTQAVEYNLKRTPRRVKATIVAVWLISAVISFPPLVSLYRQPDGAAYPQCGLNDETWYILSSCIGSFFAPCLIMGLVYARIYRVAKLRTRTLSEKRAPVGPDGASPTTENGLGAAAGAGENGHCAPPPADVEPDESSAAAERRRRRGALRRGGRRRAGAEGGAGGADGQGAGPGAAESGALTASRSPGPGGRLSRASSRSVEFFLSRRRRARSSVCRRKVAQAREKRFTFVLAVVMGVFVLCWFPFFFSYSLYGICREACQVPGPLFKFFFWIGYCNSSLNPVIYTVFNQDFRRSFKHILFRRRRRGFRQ
Sequence of Voltage-gated potassium channel subunit beta-2 (Rattus norvegicus) (P62483 whole entry, looked up): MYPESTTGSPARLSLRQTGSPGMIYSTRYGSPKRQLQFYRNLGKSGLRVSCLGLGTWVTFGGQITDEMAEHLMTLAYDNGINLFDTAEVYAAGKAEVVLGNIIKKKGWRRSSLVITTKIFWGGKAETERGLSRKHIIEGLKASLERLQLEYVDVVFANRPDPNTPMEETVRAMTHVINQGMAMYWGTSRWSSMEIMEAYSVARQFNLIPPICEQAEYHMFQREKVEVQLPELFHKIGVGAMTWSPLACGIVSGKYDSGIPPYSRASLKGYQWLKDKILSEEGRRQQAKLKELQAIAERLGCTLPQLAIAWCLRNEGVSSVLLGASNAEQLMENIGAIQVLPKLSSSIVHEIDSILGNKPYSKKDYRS

SMILES	cell count [1]	inhibition [1]	inhibition of aggregation [2]	nuclei count [2] [%]	inhibition [3]	nuclei count [3] [%]	fluorescence slope [4]	NADPH fluorescence slope [5]	slope [6]	inhibition [7]	inhibition [8]
CC(C)COC(=O)N(C)c1ccc(C(O)(C(F)(F)F)C(F)(F)F)cc1	744	-12.4% (inactive)	-7.8% (inactive)	116	-56.8% (inactive)	112	-0.618 (inactive)	-4.8e-06 (inactive)	0.00749 (inactive)	-9.85% (inactive)	-5.85% (inactive)
O=C1CC(c2cccs2)CC2=C1C(c1ccccc1)n1ncnc1N2 (stereo not drawn)	577	3.1% (inactive)	4.6% (inactive)	90.7	-72.5% (inactive)	98.9	-0.597 (inactive)	4.2e-06 (inactive)	0.00446 (inactive)	13.5% (inactive)	25.2% (inactive)
CCCCNc1cc(C)oc(=O)c1C(C)=O	590	10.2% (inactive)	11.4% (inactive)	97.3	-81% (inactive)	123	-0.443 (inactive)	2e-05 (inactive)	0.006 (inactive)	-0.373% (inactive)	22.9% (inactive)
COc1ccc(-c2nnc(SCCC(=O)O)n2-c2ccccc2)cc1	348	2.5% (inactive)	-19.5% (inactive)	107	-10.9% (inactive)	124	-0.644 (inactive)	1.6e-05 (inactive)	0.00524 (inactive)	12.1% (inactive)	16.4% (inactive)
Cc1noc(C)c1S(=O)(=O)N1CCCC(C(=O)NCCc2ccc(Cl)cc2)C1 (stereo not drawn)	402	7.3% (inactive)	-8.8% (inactive)	107	-78.1% (inactive)	106	-0.471 (inactive)	-0.000191 (inactive)	0.00592 (inactive)	11.6% (inactive)	7.58% (inactive)
CCOCCCNC(=O)C1CCCN(S(=O)(=O)CC)C1 (stereo not drawn)	630	-36% (inactive)	-6.6% (inactive)	112	-3.3% (inactive)	95.1	-0.408 (inactive)	-4e-05 (inactive)	0.00421 (inactive)	15.1% (inactive)	12.2% (inactive)
CCC1Oc2ccc(C)cc2N(CC(=O)NCCCN2CCCCC2CC)C1=O (stereo not drawn)	651	-3.9% (inactive)	26.7% (inactive)	109	-34.9% (inactive)	101	-0.41 (inactive)	2.7e-05 (inactive)	0.0055 (inactive)	16.8% (inactive)	38.8% (inactive)
CCOc1ccc(NC(=O)CN(C)CC(=O)NC2CCCc3ccccc32)cc1OCC (stereo not drawn)	451	14.9% (inactive)	-6.5% (inactive)	110	10.8% (inactive)	100	-0.288 (inactive)	-1.1e-05 (inactive)	0.00604 (inactive)	8.91% (inactive)	26.6% (inactive)
CC1/C(=N/O)C(CN(C)C)C2CC1C2(C)C (stereo not drawn)	347	-2.5% (inactive)	7.8% (inactive)	30.1	13.2% (inactive)	101	-0.592 (inactive)	1.8e-05 (inactive)	0.0062 (inactive)	3% (inactive)	11.5% (inactive)
O=C(NCCCn1ccnc1)c1cnn2c1NC(c1ccccc1)CC2C(F)(F)F (stereo not drawn)	616	-4.9% (inactive)	-5.5% (inactive)	98.3	6.6% (inactive)	93	-0.389 (inactive)	3.1e-05 (inactive)	0.00374 (inactive)	-0.0558% (inactive)	15.6% (inactive)
COC(=O)c1ccccc1NC(=O)Cn1ccnc1	310	-5.7% (inactive)	3.6% (inactive)	78.1	-12% (inactive)	86.6	-0.591 (inactive)	-6.8e-05 (inactive)	0.00553 (inactive)	5.19% (inactive)	23.4% (inactive)
O=C(CC1Oc2ccc(Cl)cc2NC1=O)NC1CCCCCC1 (stereo not drawn)	615	-4.3% (inactive)	19.5% (inactive)	51.7	0.7% (inactive)	100	-0.544 (inactive)	-3.7e-05 (inactive)	0.00511 (inactive)	8.85% (inactive)	6.03% (inactive)
COC(=O)c1cc(S(=O)(=O)N2CCC(C)CC2)ccc1F	552	-17% (inactive)	-56.8% (inactive)	112	-24.3% (inactive)	104	-0.452 (inactive)	-0.000117 (inactive)	0.00608 (inactive)	15.3% (inactive)	29.4% (inactive)
N#Cc1nc(-c2ccccc2Cl)oc1N1CCOCC1	332	5% (inactive)	10.4% (inactive)	96.7	-53.5% (inactive)	116	-0.356 (inactive)	3.4e-06 (inactive)	0.00468 (inactive)	5.17% (inactive)	-5.75% (inactive)
O=C(CCn1c(=O)sc2ccccc21)Nc1nccs1	575	-22.3% (inactive)	4.1% (inactive)	65.7	-53% (inactive)	98.6	-0.618 (inactive)	3e-05 (inactive)	0.00595 (inactive)	-21.2% (inactive)	-66.6% (inactive)
CCOc1ccc(C2C=C(c3ccc(F)cc3)Nc3ncnn32)cc1 (stereo not drawn)	548	11.5% (inactive)	-15.6% (inactive)	74.5	-113% (inactive)	125	-0.0654 (active)	-6.9e-06 (inactive)	0.00554 (inactive)	6.86% (inactive)	12.6% (inactive)
Cc1cc(NC(=O)CCC(=O)N(c2cccnc2)C(C(=O)NC2CCCC2)c2ccccc2F)no1 (stereo not drawn)	557	-9% (inactive)	11.8% (inactive)	107	-19.7% (inactive)	116	-0.62 (inactive)	-5.7e-06 (inactive)	0.00332 (inactive)	-5.41% (inactive)	-11% (inactive)
O=C(O)C1CCCN(S(=O)(=O)c2ccc(Cl)s2)C1 (stereo not drawn)	609	-7.1% (inactive)	13.3% (inactive)	88.8	-43.3% (inactive)	116	-0.558 (inactive)	-2.9e-05 (inactive)	0.00655 (inactive)	10.1% (inactive)	33.8% (inactive)
O=C(NCc1ccccc1)c1ccc(OC2CSC2)cc1	655	-30.1% (inactive)	9.3% (inactive)	97.9	-45.7% (inactive)	108	-0.486 (inactive)	-4.6e-05 (inactive)	0.00606 (inactive)	-8.59% (inactive)	-14.1% (inactive)
COC(=O)c1ccc2c(c1)nc(C)n2CCO	360	-4% (inactive)	-26% (inactive)	139	-23.6% (inactive)	94.3	-0.315 (inactive)	-2.9e-05 (inactive)	0.00466 (inactive)	5.24% (inactive)	12.5% (inactive)
CC1Cc2nc(SCC(=O)Nc3ccc4c(c3)OCO4)n(-c3ccc(F)cc3)c(=O)c2S1 (stereo not drawn)	680	-23.4% (inactive)	-2.5% (inactive)	102	-32.8% (inactive)	107	-0.401 (inactive)	-6.4e-05 (inactive)	0.00514 (inactive)	-0.186% (inactive)	51.2% (active)
CCOC(=O)N1CCN(C(=O)Cn2ncn3nc(-c4cccs4)cc3c2=O)CC1	313	-0.8% (inactive)	14.8% (inactive)	79.5	9.5% (inactive)	88.5	-0.404 (inactive)	2e-05 (inactive)	0.00387 (inactive)	-1.73% (inactive)	-47.5% (inactive)
O=C1CCc2cc(S(=O)(=O)N3CCC(C(=O)Nc4nccs4)CC3)ccc2N1	821	3.9% (inactive)	-29.1% (inactive)	105	-38.5% (inactive)	102	-0.593 (inactive)	-4.4e-05 (inactive)	0.00714 (inactive)	18.5% (inactive)	28.2% (inactive)
CC(C)(C)NC(=O)CSc1nnc(-c2ccccn2)n1-c1ccccc1	588	-10.6% (inactive)	-12.9% (inactive)	86.7	-36.6% (inactive)	122	-0.587 (inactive)	-2e-05 (inactive)	0.00702 (inactive)	-7.01% (inactive)	26.8% (inactive)
Nc1nnc(C(=O)c2ccccc2N)s1	384	-5.3% (inactive)	-21% (inactive)	99.9	-41.8% (inactive)	106	-0.438 (inactive)	-0.000136 (inactive)	0.00502 (inactive)	-1.19% (inactive)	-4.86% (inactive)
CCOc1cccc(OCCCCn2ccnc2)c1	339	-3.1% (inactive)	-7.7% (inactive)	99	-124% (inactive)	114	-0.36 (inactive)	5e-05 (inactive)	0.00579 (inactive)	9.17% (inactive)	21.4% (inactive)
COc1ccc(C(=O)NCc2nnc(SCC(=O)Nc3cc(C)cc(C)c3)o2)cc1OC	611	-14.4% (inactive)	14% (inactive)	76.5	-100% (inactive)	115	-0.272 (inactive)	-1e-05 (inactive)	0.00582 (inactive)	9% (inactive)	9.85% (inactive)
CCOC(=O)C1CCN(c2c(N3CCCCCC3)c(=O)c2=O)CC1	897	-0.9% (inactive)	-6.8% (inactive)	98.7	-84.4% (inactive)	112	-0.581 (inactive)	-4.7e-05 (inactive)	0.0057 (inactive)	8.92% (inactive)	28.8% (inactive)
